The source made the active and inactive calls.
Assays:
[1] = system: Human papillomavirus type 1a protein E7 (residues 44-93); test: HPV1a E7 fragment binders on microarrays, primary screen, biochemical, small-molecule microarray, residues 44-93, 635 nm fluorescence (AID 1108); details: small-molecule microarray binding, fluorescence 635 nm; higher = more signal;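 note: E7 fragment applied at 1 µg/mL in TBST for 1 h at 4 C; score combines spot fluorescence with its signal to noise ratio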
[2] = modulators of HCV replicon luciferase signal, primary screen, HCV replication inhibitor project, Huh7 cells, luciferase reporter (AID 1109); details: 48 h, higher = more signal;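 note: huh7 hepatoma cells harbouring a luciferase neomycin HCV replicon reporter; luciferase luminescence as measure of HCV replicon replication; test concentration not given here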
[3] = target: Left-right determination factor 2 (Homo sapiens) (UniProt O00292); test: LEFTY2 binders on small-molecule microarrays, primary screen, biochemical, small-molecule microarray, 635 nm fluorescence scan (AID 1110); details: LEFTY2 binding, higher = more signal
[4] = target: Calmodulin-1 (Homo sapiens) (UniProt P0DP23); test: CALM1 binders on microarrays, EGTA buffer, profiling panel, biochemical, small-molecule microarray, Cy5-labelled CALM1 (AID 1111); details: Cy5-CALM1 binding fluorescence, higher = more signal;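 note: labelled calmodulin applied in Tris saline Tween buffer holding calcium plus EGTA and DTT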
[5] = target: Calmodulin-1 (Homo sapiens) (UniProt P0DP23); test: calcium-bound CALM1 binders on microarrays, profiling panel, artefact control for SMM control-protein annotation, biochemical, small-molecule microarray, Cy5-labelled CALM1, plus calcium (AID 1112); details: Cy5-CALM1 binding fluorescence, higher = more signal;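 note: score merges spot fluorescence with signal to noise from triplicate slides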
[6] = small-molecule microarray binders of probe aWnt5a, primary screen, biochemical, biotinylated probe, 635/667 nm fluorescence (AID 1113); details: higher = more signal;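 note: score merges 667 nm fluorescence intensity with signal-to-noise per printed feature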
[7] = small-molecule microarray binders of probe aShh, primary screen, biochemical, biotinylated probe, 635/667 nm fluorescence (AID 1114); details: higher = more signal;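 note: probe is biotin-labelled aShh protein from a stem cell growth factor screen; measures binding of labelled protein to compounds printed on the slide; score merges feature fluorescence at 667 nm with signal-to-noise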
[8] = small-molecule microarray binders of probe aNog, primary screen, biochemical, biotinylated probe, 635/667 nm fluorescence (AID 1115); details: higher = more signal;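 note: probe is biotinylated aNog protein used at 0.15 µg/mL for 1 h at 4 C; z-score combines 667 nm fluorescence of each spot with its signal to noise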
[9] = target: Torsin-1A-interacting protein 1 (Homo sapiens) (UniProt Q5JTV8); test: LAP1 binders from COS7 cell lysate, primary screen, small-molecule microarray, 635/667 nm fluorescence (AID 1116); details: COS7-hLAP1 lysate binding, 635 nm fluorescence, higher = more signal
[10] = target: Alpha-bungarotoxin (Bungarus multicinctus) (UniProt P60615); test: alpha-bungarotoxin binders on microarray, profiling panel, artefact control for SMM control protein annotation, biochemical, small-molecule microarray, Alexa647 label, 635/667 nm fluorescence (AID 1117); details: alpha-BTX-A647 binding fluorescence, higher = more signal
Albumin (Bos taurus) = Albumin (Bos taurus) (UniProt P02769); test: bovine serum albumin binders on microarray, profiling panel, artefact control for SMM control protein annotation, biochemical, small-molecule microarray, Alexa647 label, 635/667 nm fluorescence (AID 1118); details: BSA-A647 binding, fluorescence 635 nm, higher = more signal;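 note: score merges 667 nm emission intensity and signal-to-noise per printed compound spot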
[11] = small-molecule microarray binders of probe aXIP, primary screen, biochemical, NeuroSMM set, 635/667 nm fluorescence (AID 1119); details: higher = more signal, called active from +8 up or from −8 down;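 note: probe is the protein aXip251-270 applied at 1 µg/mL to compound-printed slides; binding of probe to printed compounds measured as 667 nm fluorescence plus signal to noise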
[12] = small-molecule binders of probe aNOTCH3, primary screen, biochemical, small-molecule microarray, 635/667 nm fluorescence (AID 1120); details: higher = more signal;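 note: probe is a biotin-tagged antibody raised against NOTCH3 rather than NOTCH3 protein; score merges spot fluorescence near 667 nm with spot signal to noise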
[13] = small-molecule binders of probe aNOTCH2, primary screen, biochemical, small-molecule microarray, 635/667 nm fluorescence (AID 1121); details: higher = more signal;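 note: score merges feature fluorescence read at 667 nm with its signal to noise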
[14] = target: Carbonic anhydrase 2 (Homo sapiens) (UniProt P00918); test: CAII small-molecule binders, profiling panel, biochemical, small-molecule microarray, Alexa647-labelled CAII (AID 1122); details: CAII-A647 binding fluorescence, higher = more signal
[15] = COS7 lysate on small-molecule microarray, probe aHis, 635 nm (AID 1123); details: COS7 cell lysate, fluorescence, higher = more signal;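 note: z-score combines 667nm fluorescence intensity with signal-to-noise per printed compound spot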
[16] = compound binding in COS7 lysate, probe aLAP1, primary screen, cell lysate, small-molecule microarray (AID 1124); details: probe aLAP1, fluorescence, higher = more signal;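 note: lysate comes from COS7 cells expressing LAP1 and is applied at 0.3 µg/mL; score merges spot fluorescence near 667 nm with signal-to-noise over triplicate slides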
Sam68 (KHDRBS1) = test: Sam68 small-molecule binders, primary screen, biochemical, small-molecule microarray, 635 nm fluorescence (AID 1125); details: small-molecule microarray binding, higher = more signal;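 note: score merges 667 nm channel intensity with signal to noise over triplicate slides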
[17] = system: Chordin-like protein 2 (CHRDL2); test: CHRDL2 small-molecule binders, primary screen, biochemical, small-molecule microarray, 635 nm fluorescence (AID 1126); details: small-molecule microarray binding, fluorescence 635 nm; higher = more signal;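 note: printed compound slides probed with Chrdl2 protein at 4 µg/mL for 1 h at 4 C; score merges 667 nm emission intensity with signal to noise over three replicate slides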
[18] = target: Concanavalin-A (Canavalia ensiformis) (UniProt P02866); test: ConA small-molecule binders, primary screen, artefact control for SMM control protein annotation, biochemical, small-molecule microarray, Alexa647 label, 635 nm (AID 1127); details: ConA-A647 binding fluorescence, higher = more signal;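 note: z combines 667 nm emission intensity with signal-to-noise across three replicate slides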
Sequence of Concanavalin-A (Canavalia ensiformis) (P02866 whole entry, looked up): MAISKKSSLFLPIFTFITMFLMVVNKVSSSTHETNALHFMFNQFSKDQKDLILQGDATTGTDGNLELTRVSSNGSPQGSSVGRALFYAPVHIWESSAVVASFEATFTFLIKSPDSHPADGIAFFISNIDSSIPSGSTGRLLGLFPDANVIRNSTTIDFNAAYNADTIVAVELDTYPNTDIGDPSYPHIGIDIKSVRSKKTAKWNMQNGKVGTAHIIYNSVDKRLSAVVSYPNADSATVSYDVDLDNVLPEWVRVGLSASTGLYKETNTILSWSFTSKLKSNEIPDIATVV

Sequence of Left-right determination factor 2 (Homo sapiens) (O00292 whole entry, looked up): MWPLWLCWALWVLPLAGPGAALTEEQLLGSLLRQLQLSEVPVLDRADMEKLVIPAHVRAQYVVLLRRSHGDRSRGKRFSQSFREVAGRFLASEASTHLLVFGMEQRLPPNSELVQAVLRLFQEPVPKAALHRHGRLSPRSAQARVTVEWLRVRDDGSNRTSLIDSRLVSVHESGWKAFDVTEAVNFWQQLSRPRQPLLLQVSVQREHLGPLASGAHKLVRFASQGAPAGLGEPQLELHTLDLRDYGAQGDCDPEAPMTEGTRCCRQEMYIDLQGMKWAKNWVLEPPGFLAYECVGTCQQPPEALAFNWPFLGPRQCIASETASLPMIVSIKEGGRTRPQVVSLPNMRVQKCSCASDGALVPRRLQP
Sequence of Alpha-bungarotoxin (Bungarus multicinctus) (P60615 whole entry, looked up): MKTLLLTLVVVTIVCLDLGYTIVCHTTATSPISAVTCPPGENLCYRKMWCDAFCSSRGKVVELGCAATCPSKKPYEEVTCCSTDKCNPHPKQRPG
Sequence of Albumin (Bos taurus) (P02769 whole entry, looked up): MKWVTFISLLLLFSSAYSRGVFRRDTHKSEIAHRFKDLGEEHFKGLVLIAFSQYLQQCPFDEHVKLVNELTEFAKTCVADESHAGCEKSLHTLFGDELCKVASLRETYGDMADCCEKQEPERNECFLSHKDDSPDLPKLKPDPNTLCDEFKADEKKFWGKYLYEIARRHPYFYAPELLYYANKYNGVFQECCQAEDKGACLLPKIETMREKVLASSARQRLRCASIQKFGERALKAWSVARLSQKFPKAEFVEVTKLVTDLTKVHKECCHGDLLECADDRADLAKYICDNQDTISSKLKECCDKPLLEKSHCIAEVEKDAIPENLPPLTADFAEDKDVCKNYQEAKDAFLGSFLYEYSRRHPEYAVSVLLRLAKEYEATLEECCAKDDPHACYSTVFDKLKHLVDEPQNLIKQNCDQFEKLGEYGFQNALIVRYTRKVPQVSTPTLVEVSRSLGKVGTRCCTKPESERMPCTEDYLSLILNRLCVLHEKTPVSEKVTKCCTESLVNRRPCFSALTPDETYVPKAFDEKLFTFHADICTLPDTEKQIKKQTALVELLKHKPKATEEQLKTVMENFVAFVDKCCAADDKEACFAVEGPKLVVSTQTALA
Sequence of Torsin-1A-interacting protein 1 (Homo sapiens) (Q5JTV8 whole entry, looked up): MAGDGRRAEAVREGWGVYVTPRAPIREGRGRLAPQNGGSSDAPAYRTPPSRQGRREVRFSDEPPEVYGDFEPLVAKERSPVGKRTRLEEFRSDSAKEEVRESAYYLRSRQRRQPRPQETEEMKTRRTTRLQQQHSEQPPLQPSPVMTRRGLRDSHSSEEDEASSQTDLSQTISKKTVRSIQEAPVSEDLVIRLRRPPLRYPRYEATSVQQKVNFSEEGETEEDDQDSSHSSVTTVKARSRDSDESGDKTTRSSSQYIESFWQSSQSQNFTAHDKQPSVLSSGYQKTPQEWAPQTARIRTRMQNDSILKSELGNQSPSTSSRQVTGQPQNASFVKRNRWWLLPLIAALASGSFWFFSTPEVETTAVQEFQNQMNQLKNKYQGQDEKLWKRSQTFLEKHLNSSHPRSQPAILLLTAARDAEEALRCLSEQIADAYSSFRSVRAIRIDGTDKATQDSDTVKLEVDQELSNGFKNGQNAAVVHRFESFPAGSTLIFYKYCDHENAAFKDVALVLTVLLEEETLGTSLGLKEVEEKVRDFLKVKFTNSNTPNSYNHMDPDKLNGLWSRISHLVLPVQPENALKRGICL

Row | SMILES | composite z-score [1] | z-score [2] | composite z-score [3] | composite z-score [4] | composite z-score [5] | composite z-score [6] | composite z-score [7] | composite z-score [8] | composite z-score [9] | composite z-score [10] | composite z-score (Albumin (Bos taurus)) | composite Z-score [11] | composite z-score [12] | composite z-score [13] | composite z-score [14] | composite z-score [15] | composite z-score [16] | composite z-score (Sam68 (KHDRBS1)) | composite z-score [17] | composite z-score [18]
1 | COCCOC(=O)N1C(=O)[C@@]2(c3cc(C#CC4=CCCCC4)ccc31)[C@H](C(=O)N1CCc3cc(OC)c(OC)cc3C1)[C@H]1C(=O)O[C@H](c3ccccc3)[C@H](c3ccccc3)N1[C@@H]2c1ccc(O)cc1 | 1.42 | -0.934 | 0.761 | 1.74 | 0.673 | 0.18 | 0.482 | 0.707 | 1.34 | 0.967 | 0.482 | 0.334 (inactive) | 0.285 | 0.307 | 0.267 | 1.32 | 0.858 | 1.1 | 0.463 | 1.19
2 | CCCCC(O)C1C=CC2C(=O)NC(=O)C2N1Nc1ccc(Cl)cc1Cl (stereo not given) | 0.694 | -1.12 | -1.11 | 0.436 | 0.476 | 0.0915 | 0.0483 | 1.31 | -0.0411 | 1.1 | 0.891 | 0.593 (inactive) | 0.23 | 0.0264 | 0.253 | 2.54 | 0.0614 | 0.0434 | -0.452 | 0.255
3 | C=C(CCCC)/C(=C/C[C@H](OC(C)=O)c1cccc(OCCO)c1)c1cc(C(=O)OC)ccc1OC | -0.323 | -1.95 | -0.277 | -0.343 | -1.12 | -0.0721 | 0.0062 | 0.257 | 0.455 | -0.0712 | 0.387 | -0.822 (inactive) | -0.21 | -0.132 | 0.355 | -0.148 | 0.147 | 0.302 | -0.149 | -0.795
4 | C=CC[C@@]12N=C(c3ccc(OCCCO)cc3)O[C@@H]1c1ccccc1N(Cc1ccccc1)C2=O | 0.598 | -2.27 | 0.657 | 0.792 | 0.355 | 0.127 | -0.114 | 1.1 | 1.16 | 0.858 | 0.0349 | 0.407 (inactive) | 0.405 | 0.14 | 0.463 | 3.15 | 0.532 | 1.3 | 1.43 | 1.02
5 | COc1ccccc1CN1C(=O)c2ccccc2[C@@H](C(=O)NCCCN(C)C)[C@@H]1c1ccc(CO)cc1 | -1.09 | -1.98 | 0.155 | -0.388 | -0.298 | -0.0529 | -0.0263 | -0.337 | 0.55 | 0.256 | 0.303 | 0.0241 (inactive) | -0.2 | -0.152 | 0.733 | -0.171 | 0.323 | -2.03 | 0.288 | 0.343

Source: PubChem BioAssay
